High-throughput results as filed in PubChem BioAssay.
Shown are actives, neighbours in structure and some others; about 19% of the full set was active somewhere.
TDP1 cell CPT: growth inhibition of DT40 Tdp1-/-;hTDP1 cells with camptothecin (screen for TDP1 inhibitors) | 420,000 tested, 12% active | Potency, µM (top dose mostly 46.2 µM), without a hit: at the highest dose activity change, negative = growth inhibition, usual class: inhibitors | chicken DT40 Tdp1-/-;hTDP1 cells + 20 nM CPT, ATP luminescence, 48 h; also: nearly all actives have a fitted effect of over 55% in size
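Chicken DT40 Tdp1-/- cells complemented with human TDP1, 400 cells/well, exposed to compounds plus 20 nM camptothecin for at least 48 h at 37 C; viability read as ATP content by CellTiter-Glo luminescence.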
TDP1 inh: TDP1 (human) enzyme inhibition. Q9NUW8. recombinant TDP1, AlphaScreen DNA substrate cleavage. Potency, µM (doses to about 130 µM), for inactives: at the highest dose activity change, negative = inhibition, most hits filed as inhibitors. 350,000 tested, 0.28% active. AID 485290; also: nearly all actives have a fitted effect of over 40% in size
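AlphaScreen read-out: signal falls as enzyme removes the 3' tyrosine-FITC from a 5'-biotinylated DNA oligo (15 nM, 5 min, RT). Enzyme was E. coli-made recombinant Tdp1 at 1 nM, exposed to compound for 15 min beforehand; beads 10 ug/ml, 10 min.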
VP16 counter: counter-screen for ROR gamma inhibitors: Gal4-VP16 reporter | Drosophila S2 Gal4-VP16 UAS-luciferase, luminescence, 20 h | Potency, µM (titrated, usually from 53.6 µM), for the others: top-dose activity, negative = inhibition, hits mostly inhibitors | 310,000 tested, 3.5% active | AID 2546;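 also: Gal4-VP16 expression switched on by copper sulfate through the metallothionein promoter; nearly all actives have a fitted effect of over 50% in size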
DT40 TDP1 no CPT: qHTS for Inhibitors of human tyrosyl-DNA phosphodiesterase 1 (TDP1): qHTS in cells in absence of CPT; DT40 Tdp1-/- hTDP1 cells, no CPT, ATP luminescence, 48 h; Potency, µM (series often up to 46.2 µM), without a hit: at the top dose activity change, negative = growth inhibition, most hits filed as inhibitors; 420,000 tested, 15% active; AID 686978, 2013; also: nearly all actives have a fitted effect of over 55% in size
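Growth kinetics read by CellTiter-Glo luminescence after ≥48 hr at 37 °C. Cells: DT40 Tdp1-/- stably carrying human TDP1, 400 per well, compound exposure in the absence of CPT (DMSO vehicle).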
RORgamma inh: inhibitors of mouse ROR gamma transcriptional activity | Potency, µM (doses to about 53.6 µM), without a hit: at the highest dose activity change, negative = inhibition, hits mostly inhibitors | Drosophila S2 Gal4-RORgamma UAS-luciferase reporter, 20 h | 310,000 tested, 5.4% active | AID 2551; also: nearly all actives have a fitted effect of over 60% in size
Target sequence (P51450 whole entry, looked up, the tested form may be a part): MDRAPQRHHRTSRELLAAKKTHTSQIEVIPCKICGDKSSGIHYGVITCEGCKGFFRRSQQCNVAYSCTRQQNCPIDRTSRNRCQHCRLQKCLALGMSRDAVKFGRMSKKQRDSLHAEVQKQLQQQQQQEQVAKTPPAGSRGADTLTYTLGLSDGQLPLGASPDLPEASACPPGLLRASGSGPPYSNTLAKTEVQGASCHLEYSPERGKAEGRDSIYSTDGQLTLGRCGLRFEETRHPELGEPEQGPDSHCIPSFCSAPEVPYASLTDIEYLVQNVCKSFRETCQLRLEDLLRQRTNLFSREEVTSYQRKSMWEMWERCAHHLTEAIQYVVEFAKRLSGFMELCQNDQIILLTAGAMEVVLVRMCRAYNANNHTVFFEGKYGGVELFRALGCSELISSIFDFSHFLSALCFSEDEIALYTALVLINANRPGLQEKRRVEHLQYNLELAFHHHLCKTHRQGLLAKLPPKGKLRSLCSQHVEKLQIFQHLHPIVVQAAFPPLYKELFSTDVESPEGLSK
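Compounds are pin-transferred onto Drosophila Schneider cells expressing a copper-inducible Gal4–ROR gamma transactivation domain fusion. After 1 hr, copper sulfate is added to 700 uM final; luciferase is read 20 hr later.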
* = called active by the depositor; ? = inconclusive; · = not tested or not shown; [ ] = another dose, or the depositor's remark. Calls follow the shape of the dose curve; as a rule, active = well fitted curve in the direction sought with a large enough effect; inconclusive = small, poorly fitted or top-dose-only effect, or another doubt; inactive = no such curve, though single readings can be large; an effect the other way counts as inactive or inconclusive. % is scaled to controls: 0 for no effect and ±100 for the full control effect; potency is read from the fitted curve at half-maximal effect.

SMILES	TDP1 cell CPT	TDP1 inh	VP16 counter	DT40 TDP1 no CPT	RORgamma inh
CCn1cc(C(=O)N2CCN(c3cccc(Cl)c3)CC2)c2cc(OC)c(OC)cc2c1=O	16.4µM*	5.9%	-2.0%	23.1µM*	13.7%
S=C(NCc1ccco1)Nc1cccc(Cl)c1	-11.6%	11.6%	7.08µM*	?	1.78µM*
COCCNc1nc2c(c(=O)n(C)c(=O)n2C)n1Cc1cccc(C)c1	6.51µM*	2.1%	10µM*	7.31µM*	?
O=C1Nc2ccccc2-n2nnnc2C1N1CCN(c2ccc(C(F)(F)F)cc2[N+](=O)[O-])CC1 (stereo not given)	23.1µM*	·	·	16.4µM*	·
CC1(C(=O)NCc2ccc(F)cc2)Oc2ccccc2NC1=O (stereo not given)	5.4%	3.8%	0.316µM*	-8.2%	-57.1%
O=C(NC1CCCCCCC1)C1CCN(c2nc3ccccc3o2)CC1	?	2.6%	·	16.4µM*	-19.1%
Nc1[nH]c(C(=O)c2ccccc2)c(-c2ccccc2Br)c1C(=O)NCCc1c[nH]c2ccccc12	16.4µM*	·	·	20.6µM*	·
CC(=O)c1sc2c(c1C)c(=O)n(-c1ccc(Cl)cc1)c(=O)n2Cc1ccc(Cl)cc1	8.2µM*	8.8%	·	8.2µM*	·
OC(c1ccc(Cl)c(Cl)c1)c1ncc(-c2ccc(C(F)(F)F)cc2)[nH]1 (stereo not given)	?	·	·	16.4µM*	·
O=S(=O)(c1ccc(Cl)nc1)N1CCC(Cc2ccccc2)CC1	7.4%	-1.6%	·	8.4%	·
COC(=O)c1c(NC(=O)C2COc3ccccc3O2)sc2c1CCN(C(=O)OC)C2 (stereo not given)	16.4µM*	·	·	20.6µM*	·
CCOC(=O)c1cc(NC(=O)c2ccccc2)c(=O)oc1-c1ccccc1	?	1.1%	-3.8%	?	?
CCCC[C@@H](CNC)NC[C@H](NCCCCC1CCCCC1)C(C)C	6.51µM*	·	?	5.17µM*	15.8µM*
CSCCC(NC(=O)C1CCC(C)CC1)C(=O)OCC(=O)c1ccc(Cl)cc1 (stereo not given)	-0.5%	-2.7%	3.98µM*	-23.5%	6.8%
Cc1nc2cc(-c3cccc(F)c3)nn2c(C)c1CCC(=O)N1CCN(c2ccccn2)CC1	-3.6%	·	16.9%	-20.8%	?
O=C1C(SCCO)=C(SCCO)C(=O)c2ccccc21	0.0517µM*	11.3%[56.1 µM]	0.794µM*	0.164µM*	0.631µM*
CCC(CC)CC1CN2CCc3cc(OC)c(OC)cc3C2CC1(O)CC (stereo not given)	8.2µM*	·	·	8.2µM*	·
O=C(NCc1cc(Cl)cc(Cl)c1)c1ccc2sc([C@@H]3O[C@H](CO)[C@H](O)[C@H](O)[C@H]3O)nc2c1	-1.5%	·	·	-0.8%	·
CCN1C(=O)N(CN2CCOCC2)C2C1N(CN1CCOCC1)C(=O)N2CC (stereo not given)	?	-6.7%	-1.5%	?	24.4%
CCn1c(SCC(=O)N2c3ccccc3Sc3ccccc32)nc2c1c(=O)n(C)c(=O)n2C	?	1.0%	-1.3%	?	12.8%
CCCC/C(O)=C1\C(=O)CC(C)(C)CC1=Nc1ccc(OC)cc1	?	-2.9%	-1.5%	?	?
COc1ccccc1C/C(N)=N/OC(=O)c1cccs1	?	5.4%	4.2%[10 µM]	?	-2.6%
O=C(C1CCC(CNS(=O)(=O)c2ccccc2)CC1)N1CCCCC1 (stereo not given)	0.2%	·	-3.5%	-15.8%	9.5%
Cc1ccc(C(=O)Nc2nc3ccccc3s2)s1	-20.2%	0.0%	-14.4%	-19.7%	21.0%
CO/N=C(\Cn1ncc(N2CCCC2)c(Cl)c1=O)c1ccc(Cl)cc1	29.1µM*	0.0%	1.6%	23.1µM*	26.8%
Cc1cc(C)c2c(CN3CCN(Cc4ccccc4)CC3)cc(=O)oc2c1	?	·	4.0%	-28.7%	3.7%
